A selection: hits, their analogues and other compounds. The true share with any hit is near 12%.
Cycloheximide cs: counter-screen for Shiga toxin inhibitors: cycloheximide protein synthesis inhibition | AID 2314 | max response, % | cell reporter, cycloheximide protein synthesis inhibition counterscreen | hit rate 12% among 300,000; in the data active = max response mostly above about 13%, no sharp cut-off; inactive = mostly below about 14%; note: read at 38.3 µM for the half of the compounds with a filed dose; 0% is about no effect
Marburg entry inh: Marburg virus entry inhibition | Potency, µM (highest dose often 37.8 µM), without a hit: at the top dose activity change, negative = inhibition, actives largely listed as inhibitors | hit rate 1.8% among 300,000 | AID 540276 | Marburg virus pseudotyped entry inhibition, cell reporter; calls by dose curve; tested in HEK293 cells; note: potency is the fitted concentration of half-maximal effect; % is set by controls: 0 for no effect and ±100 for the full control effect
LASV entry inh: Lassa virus entry inhibition; Lassa virus pseudotype entry inhibition, cell reporter; hit rate 1.2% among 300,000; Potency, µM (series often up to 37.9 µM), inactives show top-dose activity change, negative = inhibition, actives largely listed as inhibitors; AID 540256; calls by dose curve; tested in HEK293 cells; note: potency is the fitted concentration of half-maximal effect; % is set by controls: 0 for no effect and ±100 for the full control effect; nearly all actives have a fitted effect of over 50% in size
Shiga inhibitor: Shiga toxin inhibition; AID 2315; hit rate 9.2% among 290,000; Vero cells, Shiga toxin protein synthesis inhibition reporter; inhibition, % at 38.7 µM; in the data active = inhibition mostly above about 28%, no sharp cut-off; inactive = mostly below about 43%; note: 0% is about no effect
An asterisk follows results filed as active; ? = inconclusive; . = no result given; + = active, no number; [ ] = dose if it differs, or a comment.

SMILES	Cycloheximide cs	Marburg entry inh	LASV entry inh	Shiga inhibitor
Cc1nn(-c2ccccc2)c(C)c1C(=O)Oc1ccccc1	35.5*	4.1%	10.0%	58.5*
Cc1[nH]n(C(N)=S)c(=O)c1N=Nc1ccc2ccccc2c1	45.5*	?	-2.5%	92.5*
COc1ccc(C(CNC(=O)c2cccc3cccnc23)N(C)C)cc1 (centres undefined)	4.7	-5.1%[46.1 µM]	-2.9%[46.1 µM]	-5.6
CC1(C)CC(=O)c2sc(NC(=O)c3cccs3)nc2C1	15.7*	?	-17.1%	19.2
CCC(C)(C)n1nnnc1C(c1cc2ccc(OC)cc2[nH]c1=O)N1CCN(C2CCCCC2)CC1 (centres undefined)	-5.7	13µM*	16.1%	-16.8
NC(N)=N/N=C/c1ccc(Cl)cc1Cl	2.0	3.16µM*	?	5.9
CC(=O)c1sc(NC(=O)CSCc2c(C)noc2C)nc1-c1ccccc1	.	-10.9%	-21.5%	.
CC(C)C(NC(=O)c1ccco1)C(=O)NC1CCCCCC1 (centres undefined)	-2.4	-1.0%[46.1 µM]	25.4%[46.1 µM]	11.7
Cn1c2c(c3ccccc31)CCN(CCCCN1CCN(c3ccccc3)CC1)C2=O	.	?	-1.0%[46.1 µM]	.
COc1ccc(/C=C/C(=O)Nc2ccccc2C(=O)O)cc1	-2.6	1.58µM*	?	-4.4
Oc1ccc(C=Nc2ccccc2-c2nc3ccccc3[nH]2)cc1	69.9*	17.7%	14.3%	91.8*
C/C(Cn1nnc2ccccc21)=N\NC(=O)c1ccc(Br)cc1	-1.7	-4.9%[46.1 µM]	3.2%	-1.7
CC(=O)c1ccc(NC(=O)c2cc(-c3ccc(C)s3)nc3ccccc23)cc1	.	?	26.7%[46.1 µM]	.
C#CC[N+](C)(C)CCCCCCCCCC	-5.1	-16.6%	-29.1%	-14.2
COc1ccccc1-n1cc(-c2ccc([N+](=O)[O-])cc2)[nH]c1=S	-1.1	10.4%[46.1 µM]	16.7%[46.1 µM]	19.9
O=C(CSc1nnc(-c2cccs2)n1Cc1ccco1)Nc1ccc2c(c1)OCO2	25.6	-16.3%	5.0%	-21.0
Cc1ccc(C(=O)Nc2nnc(-c3ccc(C(C)(C)C)cc3)s2)cc1	25.0	-1.5%[46.1 µM]	2.8%	36.0*
COc1ccc(NC(=O)c2ccc(COc3ccccc3)o2)cc1	21.4*	-10.3%	8.0%	24.2
COc1cccc(N2C(=NC(=O)C3CCCCC3)SC3CS(=O)(=O)CC32)c1 (centres undefined)	-0.9	?	-1.3%[46.1 µM]	-4.8
Cc1sc(NC(=O)c2ccco2)c(CN2CCN(c3ccccn3)CC2)c1C	32.4*	?	-9.2%	53.9
CCCC(=O)c1ccc(N2CCCCCC2)c(F)c1	39.9*	?	12.3%	68.0*
COc1cccc(NC(=O)Nc2ccc(Br)cn2)c1	25.8*	?	-4.8%[46.1 µM]	78.2*
COc1ccc(-n2c(CNc3ccc(C)cc3)nnc2SCc2ccccc2)cc1	3.9	?	11.2µM*	-3.7
Cc1cccc(OCC(=O)Nc2cccc(O)c2)c1	29.9*	25.7%	?	+
CC1=C(C(=O)Nc2ccccc2)C(c2ccc(C)o2)n2ncnc2N1 (centres undefined)	-0.7	16.0%	21.8%	-1.2
SMILES	Cycloheximide cs	Marburg entry inh	LASV entry inh	Shiga inhibitor
Cc1cc(Nc2nc3ccccc3c3nnc(C)n23)ccc1Br	.	.	19.2%[46.1 µM]	.
COc1cccc(N2CCN(S(=O)(=O)c3ccc4c(c3)oc(=O)n4C)CC2)c1	16.6*	2.9%[46.1 µM]	-1.5%[46.1 µM]	15.4
COC(=O)[C@@]1(C=C2c3ccc(F)cc3[C@@H](OC)[C@@H]2C)[C@@H]2Oc3ccccc3[C@@H]21	.	-16.8%[14.2 µM]	.	.
Cc1ccccc1N1C(=O)[C@@H]2[C@H](ON(c3ccccc3)[C@H]2c2ccncc2)C1=O	.	-6.2%	.	.
CN1CCN(Cc2c(O)ccc3occ(C(=O)c4ccccc4)c23)CC1	8.6	?	-24.8%	1.9
C/C(=N\Nc1cccc(C(=O)O)c1)c1cc2ccccc2o1	71.5*	?	.	198.3*
Cc1[nH]c2ccccc2c1C(=O)C(=O)N1CCN(c2cccc(Cl)c2)CC1	-2.5	.	.	-7.9
Cc1nn(-c2ccccc2)c(N)c1N=Nc1ccc2ccccc2c1	39.1*	?	?	55.6*
O=C(CNC(=O)c1ccccc1F)NCCc1ccc(Cl)cc1Cl	6.9	?	.	3.5
COc1ccc(Nc2oc(-c3ccc(OC)cc3)nc2C#N)cc1	50.2*	1.1%[46.1 µM]	9.1%	105.3*
Cc1nn(-c2cccc(C(=O)O)c2)c(C)c1[N+](=O)[O-]	3.6	0.1%[46.1 µM]	16.4%	-10.0
CC(C)(C)CC(=O)Nc1cccc(-c2cn3cccnc3n2)c1	38*	.	.	87*
COc1cccc(C(=O)N/N=c2\sc3ccccc3n2C)c1	15.4*	?	8.1%	20.1
COc1cccc(N2CCN(c3ccc4nnc(CCC(=O)Nc5ccc(F)cc5)n4n3)CC2)c1	4.1	27.1%[46.1 µM]	?	14.0
Cc1cc2nn(-c3ccc(F)cc3)nc2cc1N	57.8*	5.01µM*	?	.
O=C(NCCc1ccc(Cl)cc1)c1ccc(OCC2CCCO2)cc1 (centres undefined)	33.4*	-1.8%[46.1 µM]	?	92.0*
CC1CCc2c(sc(NC(=O)CSc3nnc(-c4ccccc4)o3)c2C#N)C1 (centres undefined)	22.8*	?	?	+
COc1cc(C(=O)NC2=NCCS2)cc(OC)c1OC	-2.7	?	5.0%	13.9
COc1ccc(C(C)(C)C)cc1NC(=O)c1[nH]c(C)c(C(C)=O)c1C	3.5	10µM*	11.2µM*	-3.2
CC(=O)N1CCN(c2ccc(NC(=O)c3ccccc3)cc2)CC1	22.8*	25.0%	0.5%	39.3*
CC12C=C(C=Cc3ccc(Br)cc3)C(C)(C1)C(c1ccc(Br)cc1)CC2=O (centres undefined)	.	-25.8%[14.2 µM]	11.5%[14.3 µM]	.
Cc1cc(C(=O)N/N=C/c2c(C)nn(-c3ccccc3)c2C)c(C)o1	41.6*	?	-22.5%[46.1 µM]	58.9*
CC(=O)Nc1ccc(C(=O)N/N=C/c2ccc(F)cc2)cc1	4.0	.	.	-3.0
CC(=O)Nc1cccc(C(=O)N(CCc2ccccc2)Cc2ccccc2)c1	28.5*	4.1%	0.2%	22.8
O=C(c1ccccc1)N1CC(COc2ccccc2)OC(c2cccnc2)O1 (centres undefined)	16.0*	?	28.5%	29.0
SMILES	Cycloheximide cs	Marburg entry inh	LASV entry inh	Shiga inhibitor
O=C(Nc1ccc(S(=O)(=O)N2CCCCCC2)cc1)c1ccc(Br)o1	13.5	?	9.2µM*	18.8
C/C(=N\Nc1ccc(Cl)c(C(=O)O)c1)c1cccc2ccccc12	12.1*	26.9%[46.1 µM]	2.6%[46.1 µM]	44.7
Cc1ccc(S(=O)(=O)N2CCCN(C(=O)c3ccc(-n4nccc4C)cc3)CC2)cc1	.	-28.2%[46.1 µM]	12.3%	.
O=C(/C=C/c1ccccc1Cl)Nc1ccccc1	37.4*	10µM*	?	60.5*
COc1ccc(-c2c(C)c3ccc(OCC(C)=O)cc3oc2=O)cc1	48.8*	.	.	109.9*
CN1CCN(c2ccc(NC(=S)NC(=O)c3cccc4c(Br)cccc34)cc2)CC1	-0.8	?	-20.0%[46.1 µM]	-2.6
CCOC(=O)c1c(-c2ccc(C)o2)csc1NC(=S)NC(=O)N(C)C	0.9	?	-0.5%	-13.3
COc1ccc(-n2c(-c3ccccc3)nnc2-c2ccc(Cl)cc2)cc1	28.7	10.3%[46.1 µM]	0.5%	-6.4
COC(=O)/C(=C\Nc1ccc(Cl)cc1Cl)NC(=O)c1ccccc1	-2.4	15.6%	8.7%	3.4
CC(C)(C)C1CCc2c(sc(NC(=O)c3cccc(Cl)c3)c2C(N)=O)C1 (centres undefined)	.	3.2%[46.1 µM]	11.0%[46.1 µM]	.
CSc1n[nH]c(NCc2ccc(Cl)cc2)n1	15.5*	14.9%	15.8%	51.3*
O=C(Nc1ccc(/C=C/c2nc3ccccc3o2)cc1)c1cccc(C(F)(F)F)c1	34.2*	-17.3%	?	102.2*
COc1ccc(/C=C2\SC(=S)N(CCCC(=O)Nc3ccc(O)cc3)C2=O)cc1	35.2*	.	.	51.1*

Bioassay records: PubChem, National Center for Advancing Translational Sciences (NCATS)
